# Reference: paper PMC5540273 (PLoS ONE, 2017)
# Several values for one entry are separate records, joined by “and”; a condition that tells them apart may be missing. Equal values may be shown once. Read-outs that look alike come from different tables or passages of the source.
# What was measured:
# Conditions in all cases: concentration: 1 μM, replicates: in singlicate, n = 1
# RIPK5 = tested on: RIPK5
# ROCK1 = tested on: ROCK1
# ROCK2 = tested on: ROCK2
# ROS1 = tested on: ROS1
# [1] = tested on: RPS6KA4(Kin.Dom.1-N-terminal)
# [2] = tested on: RPS6KA4(Kin.Dom.2-C-terminal)
# [3] = tested on: RPS6KA5(Kin.Dom.1-N-terminal)
# [4] = tested on: RPS6KA5(Kin.Dom.2-C-terminal)
# [5] = tested on: T1, RSK1(Kin.Dom.1-N-terminal)
# T1 construct: gene RPS6KA1
# [6] = tested on: T2, RSK1(Kin.Dom.2-C-terminal)
# T2 construct: gene RPS6KA1
# 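Also: KINOMEscan kinase panel screen.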
smiles,measurement,setting,value
CNc1ncnc2[nH]ncc12 [SKF-18355],%Inh,RIPK5,8%
same,%Inh,ROCK1,91.5%
same,%Inh,ROCK2,84%
same,%Inh,ROS1,0%
same,%Inh,[1],23%
same,%Inh,[2],0%
same,%Inh,[3],0%
same,%Inh,[4],17%
same,%Inh,[5],0%
same,%Inh,[6],15%
COc1cc(Nc2nccc(N3CCC(NC(=O)c4cccc(NC(C)=O)c4)C3)n2)cc(OC)c1OC (stereo not shown) [GSK1379754],%Inh,RIPK5,0%
same,%Inh,ROCK1,32%
same,%Inh,ROCK2,49%
same,%Inh,ROS1,44%
same,%Inh,[1],23%
same,%Inh,[2],0%
same,%Inh,[3],11%
same,%Inh,[4],0%
same,%Inh,[5],58%
same,%Inh,[6],0%
NCCNS(=O)(=O)c1ccc(-c2ccnc3[nH]ccc23)cc1 [GSK977617],%Inh,RIPK5; 1 µM,3% and 0%
same,%Inh,ROCK2,99.8%
same,%Inh,ROS1; 1 µM,65% and 43%
same,%Inh,[1]; 1 µM,48% and 33%
same,%Inh,[2]; 1 µM,99.2% and 98.5%
same,%Inh,[3]; 1 µM,47% and 33%
same,%Inh,[4]; 1 µM,97.6% and 94.8%
same,%Inh,[5]; 1 µM,62% and 27%
same,%Inh,[6]; 1 µM,63% and 41%
O=C(Nc1cccc(-c2nn3ncccc3c2-c2ccnc(Nc3cccc(C(F)(F)F)c3)n2)c1)c1c(F)cccc1F [GSK299495],%Inh,RIPK5,0%
same,%Inh,ROCK1,12%
same,%Inh,ROCK2,16%
same,%Inh,ROS1,0%
same,%Inh,[1],2%
same,%Inh,[2],0%
same,%Inh,[3],23%
same,%Inh,[4],5%
same,%Inh,[5],97.4%
same,%Inh,[6],0%
Fc1ccc(-c2ncn(CCCN3CCOCC3)c2-c2ccccn2)cc1 [SB-211742],%Inh,RIPK5,0%
same,%Inh,ROCK1,0%
same,%Inh,ROCK2,0%
same,%Inh,ROS1,0%
same,%Inh,[1],26%
same,%Inh,[2],0%
same,%Inh,[3],0%
same,%Inh,[4],5%
same,%Inh,[5],0%
same,%Inh,[6],16%
O=C(NOCC1CC1)c1ccc(F)c(F)c1Nc1ccc(I)cc1Cl,%Inh,RIPK5,0%
same,%Inh,ROCK1,0%
same,%Inh,ROCK2,0%
same,%Inh,ROS1,0%
same,%Inh,[1],0%
same,%Inh,[2],0%
same,%Inh,[3],0%
same,%Inh,[4],0%
same,%Inh,[5],0%
same,%Inh,[6],6%
c1ccc(-c2cc(-c3c[nH]nc3-c3ccccn3)ccn2)cc1 [GW576604],%Inh,RIPK5,0%
same,%Inh,ROCK1,10%
same,%Inh,ROCK2,30%
same,%Inh,ROS1,21%
same,%Inh,[1],0%
same,%Inh,[2],0%
same,%Inh,[3],0%
same,%Inh,[4],3%
same,%Inh,[5],0%
same,%Inh,[6],1%
COc1cc2c(cc1OC[C@@H](O)CO)ncc1c3ccc(C#N)cc3[nH]c21,%Inh,RIPK5,7%
same,%Inh,ROCK1,91.1%
same,%Inh,ROCK2,96.9%
same,%Inh,ROS1,0%
same,%Inh,[1],0%
same,%Inh,[2],9%
same,%Inh,[3],0%
same,%Inh,[4],26%
same,%Inh,[5],33%
same,%Inh,[6],17%
Cc1cccc(Cn2ccn3c(=O)cc(N4CCOCC4)nc23)c1 [GSK2297542],%Inh,RIPK5,1%
same,%Inh,ROCK1,17%
same,%Inh,ROCK2,27%
same,%Inh,ROS1,30%
same,%Inh,[1],13%
same,%Inh,[2],0%
same,%Inh,[3],16%
same,%Inh,[4],0%
same,%Inh,[5],27%
same,%Inh,[6],25%
O=c1cc(N2CCOCC2)nc2n(Cc3cccc(C(F)(F)F)c3)ccn12 [GSK2297543],%Inh,RIPK5,0%
same,%Inh,ROCK1,0%
same,%Inh,ROCK2,17%
same,%Inh,ROS1,32%
same,%Inh,[1],13%
same,%Inh,[2],0%
same,%Inh,[3],4%
same,%Inh,[4],6%
same,%Inh,[5],0%
same,%Inh,[6],15%
COc1ccc(Nc2nccc(N3CCC(NC(=O)Nc4cc(C)ccc4C)C3)n2)cc1 (stereo not shown) [GSK1379741],%Inh,RIPK5,0%
same,%Inh,ROCK1,14%
same,%Inh,ROCK2,0%
same,%Inh,ROS1,0%
same,%Inh,[1],0%
same,%Inh,[2],0%
same,%Inh,[3],8%
same,%Inh,[4],19%
same,%Inh,[5],6%
same,%Inh,[6],0%
CN1c2ccc(CNc3ccc(F)cc3)cc2-c2c(cnn2C)S1(=O)=O,%Inh,RIPK5,4%
same,%Inh,ROCK1,0%
same,%Inh,ROCK2,0%
same,%Inh,ROS1,4%
same,%Inh,[1],0%
same,%Inh,[2],0%
same,%Inh,[3],0%
same,%Inh,[4],0%
same,%Inh,[5],0%
same,%Inh,[6],14%
CC(=O)Nc1ccc(COc2ccc(Nc3ccnc4cc(-c5ccccn5)ccc34)cc2)cc1.Cl [GW440148],%Inh,RIPK5,0%
same,%Inh,ROCK1,14%
same,%Inh,ROCK2,7%
same,%Inh,ROS1,0%
same,%Inh,[1],0%
same,%Inh,[2],0%
same,%Inh,[3],1%
same,%Inh,[4],20%
same,%Inh,[5],7%
same,%Inh,[6],33%
O=C(NCCNc1ccnc(Nc2ccc(F)cc2)n1)Nc1ccccc1F [GSK1379880],%Inh,RIPK5,0%
same,%Inh,ROCK1,40%
same,%Inh,ROCK2,9%
same,%Inh,ROS1,0%
same,%Inh,[1],4%
same,%Inh,[2],0%
same,%Inh,[3],0%
same,%Inh,[4],15%
same,%Inh,[5],1%
same,%Inh,[6],0%
Cl.Cl.Cl.Fc1ccc(-c2ncn(C3CCNCC3)c2-c2ccnc(Nc3ccccc3)n2)cc1 [SB-238039],%Inh,RIPK5; 1 µM,82% and 61%
same,%Inh,ROCK1; 1 µM,27% and 0%
same,%Inh,ROCK2; 1 µM,32% and 9%
same,%Inh,ROS1,0%
same,%Inh,[1]; 1 µM,16% and 4%
same,%Inh,[2]; 1 µM,0% and 4%
same,%Inh,[3]; 1 µM,36% and 11%
same,%Inh,[4]; 1 µM,23% and 0%
same,%Inh,[5],0%
same,%Inh,[6]; 1 µM,64% and 35%
O=C(NCCNc1ccnc(Nc2ccc(F)cc2)n1)c1cc2ccccc2s1 [GSK1379874],%Inh,RIPK5,0%
same,%Inh,ROCK1,29%
same,%Inh,ROCK2,30%
same,%Inh,ROS1,15%
same,%Inh,[1],0%
same,%Inh,[2],0%
same,%Inh,[3],4%
same,%Inh,[4],0%
same,%Inh,[5],26%
same,%Inh,[6],0%
Cc1c(Cn2c(C)nn3c(=O)cc(N4CCOC(C)C4)nc23)cccc1C(F)(F)F (stereo not shown) [GSK2344444],%Inh,RIPK5,0%
same,%Inh,ROCK1,0%
same,%Inh,ROCK2,10%
same,%Inh,ROS1,14%
same,%Inh,[1],21%
same,%Inh,[2],0%
same,%Inh,[3],0%
same,%Inh,[4],0%
same,%Inh,[5],0%
same,%Inh,[6],6%
